The campaign covered roughly 5,500 compounds. About 2,000 (36%) were called active. Inconclusive results (about 18%) are left out. Cut-off read from the data, not from the text of the source: active = normalized growth mostly below about 0.91 (no sharp cut-off); inconclusive = no clear call, values can overlap the other calls; inactive = mostly above about 0.92. The list shows a part of the results.
Experiment: chemical genetic growth profiling, strain panel (AID 1159580);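 note: tested at 20 µM; growth read once vehicle control cultures reached saturation at 30 °C; 1 = growth at the plate median or of vehicle wells; lower values mean less growth of the strain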
Conditions: growth OD
[1] = S. cerevisiae deletion strains, locus YAL013W, strain DEP1, active compounds read low
[2] = S. cerevisiae deletion strains, locus YDR150W, strain NUM1, active compounds read low
[3] = S. cerevisiae deletion strains, locus YGR078C, strain PAC10, active compounds read low
[4] = S. cerevisiae deletion strains, locus YJR075W, strain HOC1, active compounds read low
[5] = S. cerevisiae deletion strains, locus YMR307W, strain GAS1, active compounds read low
[6] = S. cerevisiae deletion strains, locus YNL322C, strain KRE1, active compounds read low
[7] = S. cerevisiae deletion strains, locus YBR229C, strain ROT2, active compounds read low
[8] = S. cerevisiae deletion strains, locus YDL101C, strain DUN1, active compounds read low
[9] = S. cerevisiae deletion strains, locus YEL061C, strain CIN8, active compounds read low
[10] = S. cerevisiae deletion strains, locus YHR030C, strain SLT2, active compounds read low
[11] = S. cerevisiae deletion strains, locus YJR043C, strain POL32, active compounds read low
[12] = S. cerevisiae deletion strains, locus YLR039C, strain RIC1, active compounds read low
[13] = S. cerevisiae deletion strains, locus YLR262C, strain YPT6, active compounds read low
[14] = S. cerevisiae deletion strains, locus YNL153C, strain GIM3, active compounds read low
[15] = S. cerevisiae deletion strains, locus YPL241C, strain CIN2, active compounds read low

Measured: normalized growth

COc1cc(CNC(=O)CCCCCCC(C)C)ccc1O
inactive: [1] 0.944 | S. cerevisiae deletion strains, locus YAL040C, strain CLN3, active compounds read low 0.986 | S. cerevisiae deletion strains, locus YCL061C, strain MRC1 (second series), active compounds read low 0.993 | [2] 1 | S. cerevisiae deletion strains, locus YDR363W, strain ESC2, active compounds read low 0.974 | S. cerevisiae deletion strains, locus YER002W, strain NOP16, active compounds read low 1 | [3] 0.999 | [4] 0.988 | [5] 0.973 | S. cerevisiae deletion strains, locus YNL175C, strain NOP13, active compounds read low 1.01 | S. cerevisiae deletion strains, locus YNL197C, strain WHI3, active compounds read low 0.981 | S. cerevisiae deletion strains, locus YNL224C, strain SQS1, active compounds read low 0.981 | [6] 0.983 | S. cerevisiae deletion strains, locus YOR083W, strain WHI5 (second series), active compounds read low 0.981

CCC[C@H]1CC2=C(C[C@@H](CC)CC3=C1C(=O)OC3=O)C(=O)OC2=O
inactive: S. cerevisiae deletion strains, locus YBR021W, strain FUR4, active compounds read low 1 | [7] 1.01 | S. cerevisiae deletion strains, locus YCL029C, strain bik1, active compounds read low 1.02 | S. cerevisiae deletion strains, locus YDL035C, strain GPR1, active compounds read low 1.03 | S. cerevisiae deletion strains, locus YDL074C, strain BRE1, active compounds read low 1.02 | [8] 1.02 | S. cerevisiae deletion strains, locus YDL134C, strain PPH21, active compounds read low 1.01 | S. cerevisiae deletion strains, locus YDL185W, strain tfp1, active compounds read low 1.01 | S. cerevisiae deletion strains, locus YDL192W, strain arf1, active compounds read low 1.02 | S. cerevisiae deletion strains, locus YDR101C, strain arx1, active compounds read low 1.03 | [2] 1.01 | S. cerevisiae deletion strains, locus YDR162C, strain NBP2, active compounds read low 1.01 | S. cerevisiae deletion strains, locus YDR318W, strain mcm21, active compounds read low 0.998 | S. cerevisiae deletion strains, locus YDR388W, active compounds read low 1.02 | S. cerevisiae deletion strains, locus YDR502C, strain sam2, active compounds read low 1.01 | [9] 1.01 | S. cerevisiae deletion strains, locus YER110C, active compounds read low 1.02 | S. cerevisiae deletion strains, locus YER155C, strain BEM2, active compounds read low 1.01 | S. cerevisiae deletion strains, locus YER167W, strain BCK2, active compounds read low 1.01 | S. cerevisiae deletion strains, locus YGL086W, strain mad1, active compounds read low 1.05 | S. cerevisiae deletion strains, locus YGL248W, strain PDE1, active compounds read low 1 | [3] 1.01 | S. cerevisiae deletion strains, locus YGR135W, strain pre9, active compounds read low 1 | S. cerevisiae deletion strains, locus YGR252W, strain gcn5, active compounds read low 0.969 | [10] 1.01 | S. cerevisiae deletion strains, locus YHR079C, strain IRE1 (second series), active compounds read low 1.02 | S. cerevisiae deletion strains, locus YHR094C, strain hxt1, active compounds read low 1.01 | S. cerevisiae deletion strains, locus YHR129C, strain ARP1, active compounds read low 1.02 | S. cerevisiae deletion strains, locus YHR200W, strain rpn10, active compounds read low 1 | S. cerevisiae deletion strains, locus YIL066C, strain RNR3, active compounds read low 1.02 | S. cerevisiae deletion strains, locus YIL073C, strain SPO22, active compounds read low 1.07 | S. cerevisiae deletion strains, locus YIR030C, strain dcg1, active compounds read low 1.01 | S. cerevisiae deletion strains, locus YJL095W, strain BCK1, active compounds read low 1.01 | S. cerevisiae deletion strains, locus YJL134W, strain LCB3, active compounds read low 1.01 | S. cerevisiae deletion strains, locus YJL168C, strain set2, active compounds read low 1.01 | S. cerevisiae deletion strains, locus YJL187C, strain SWE1 (second series), active compounds read low 1.02 | [11] 1.01 | [4] 1.01 | S. cerevisiae deletion strains, locus YKL068W, active compounds read low 0.979 | S. cerevisiae deletion strains, locus YKL085W, strain MDH1 (second series), active compounds read low 0.932 | S. cerevisiae deletion strains, locus YKL085W, strain MDH1, active compounds read low 0.932 | S. cerevisiae deletion strains, locus YKL190W, strain CNB1, active compounds read low 1.01 | S. cerevisiae deletion strains, locus YKR001C, strain vps1, active compounds read low 1.02 | [12] 1.04 | S. cerevisiae deletion strains, locus YLR058C, strain SHM2, active compounds read low 1.01 | S. cerevisiae deletion strains, locus YLR102C, strain apc9, active compounds read low 1.02 | [13] 1.02 | S. cerevisiae deletion strains, locus YLR268W, strain sec22, active compounds read low 1.04 | S. cerevisiae deletion strains, locus YLR330W, strain CHS5, active compounds read low 1.01 | S. cerevisiae deletion strains, locus YLR342W, strain FKS1 (second series), active compounds read low 1.03 | S. cerevisiae deletion strains, locus YLR371W, strain rom2, active compounds read low 1.03 | S. cerevisiae deletion strains, locus YLR418C, strain cdc73, active compounds read low 0.991 | S. cerevisiae deletion strains, locus YML016C, strain PPZ1, active compounds read low 1 | S. cerevisiae deletion strains, locus YML032C, strain rad52, active compounds read low 0.999 | S. cerevisiae deletion strains, locus YML124C, strain tub3, active compounds read low 1.01 | S. cerevisiae deletion strains, locus YMR078C, strain ctf18, active compounds read low 1.01 | S. cerevisiae deletion strains, locus YMR223W, strain ubp8, active compounds read low 0.987 | [5] 0.947 | S. cerevisiae deletion strains, locus YNL067W, strain RPL9B, active compounds read low 1.01 | [14] 1.02 | S. cerevisiae deletion strains, locus YNL233W, strain BNI4, active compounds read low 0.999 | S. cerevisiae deletion strains, locus YNL307C, strain MCK1, active compounds read low 1.02 | [6] 1.01 | S. cerevisiae deletion strains, locus YNR052C, strain pop2, active compounds read low 0.998 | S. cerevisiae deletion strains, locus YOL006C, strain TOP1, active compounds read low 1.08 | S. cerevisiae deletion strains, locus YOL012C, strain htz1 0.773 | S. cerevisiae deletion strains, locus YOL147C, strain pex11, active compounds read low 1.01 | S. cerevisiae deletion strains, locus YOR061W, strain CKA2, active compounds read low 1.01 | S. cerevisiae deletion strains, locus YOR069W, strain VPS5, active compounds read low 1.02 | S. cerevisiae deletion strains, locus YOR136W, strain idh2, active compounds read low 1.04 | S. cerevisiae deletion strains, locus YOR144C, strain elg1, active compounds read low 1.01 | S. cerevisiae deletion strains, locus YOR184W, strain ser1, active compounds read low 1.02 | S. cerevisiae deletion strains, locus YOR316C, strain cot1, active compounds read low 1.02 | [15] 1.01 | S. cerevisiae deletion strains, locus YPR119W, strain clb2, active compounds read low 1.02 | S. cerevisiae deletion strains, locus YPR163C, strain tif3, active compounds read low 1.01 | S. cerevisiae deletion strains, locus YPR167C, strain met16, active compounds read low 0.998 | S. cerevisiae deletion strains, strain wtn01, active compounds read low 1.06
active: S. cerevisiae deletion strains, locus YGL078C, strain dbp3, active compounds read low 0.65 | S. cerevisiae deletion strains, locus YIL125W, strain kgd1, active compounds read low 0.875 | S. cerevisiae deletion strains, locus YKL009W, strain mrt4, active compounds read low 0.663 | S. cerevisiae deletion strains, locus YNL250W, strain rad50, active compounds read low 0.814 | S. cerevisiae deletion strains, locus YNL271C, strain bni1, active compounds read low 0.845 | S. cerevisiae deletion strains, locus YNL298W, strain CLA4, active compounds read low 0.818 | S. cerevisiae deletion strains, locus YPR141C, strain kar3, active compounds read low 0.896

CSC1=NCN(Cc2ccccc2)CN1
inactive: [1] 0.991 | [7] 0.996 | [8] 1 | [2] 1.01 | [9] 0.981 | [3] 1 | [10] 1.02 | S. cerevisiae deletion strains, locus YHR087W, strain rtc3, active compounds read low 1 | [11] 1 | [4] 0.99 | [12] 0.969 | S. cerevisiae deletion strains, locus YLR058C, strain SHM2 (second series), active compounds read low 1.01 | S. cerevisiae deletion strains, locus YLR085C, strain ARP6, active compounds read low 0.954 | [13] 0.972 | S. cerevisiae deletion strains, locus YML094W, strain GIM5, active compounds read low 0.981 | S. cerevisiae deletion strains, locus YMR219W, strain ESC1, active compounds read low 0.986 | S. cerevisiae deletion strains, locus YMR263W, strain SAP30, active compounds read low 1 | [14] 1.02 | S. cerevisiae deletion strains, locus YNL298W, strain CLA4 (second series), active compounds read low 1 | [6] 0.972 | S. cerevisiae deletion strains, locus YNR030W, strain Alg12, active compounds read low 0.977 | S. cerevisiae deletion strains, locus YPL055C, strain LGE1, active compounds read low 1.06 | [15] 0.987 | S. cerevisiae deletion strains, locus YPR135W, strain CTF4, active compounds read low 1.1 | S. cerevisiae strains, strain wild type, active compounds read low 0.98

From PubChem BioAssay AID1159580 (chemical genetic matrix, 2015)
